The campaign covered roughly 5,500 compounds. About 2,000 (36%) were called active. Roughly 18% stayed inconclusive and do not appear here. Cut-off read from the data, not from the text of the source: active = normalized growth mostly below about 0.91 (no sharp cut-off); inconclusive = no clear call, values can overlap the other calls; inactive = mostly above about 0.92. This is one part of the list.
Assay: chemical genetic growth profiling, strain panel (AID 1159580);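 note: tested at 20 µM; growth read once vehicle control cultures reached saturation at 30 °C; 1 = growth at the plate median or of vehicle wells; lower values mean less growth of the strain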
Conditions: S. cerevisiae deletion strains, growth OD

Measured: normalized growth

C=CCCCCCCCCCCCC(O)CC(O)CO (centres undefined)
active: locus YBR021W, strain FUR4, stronger effect = lower value 0.751 | locus YDL035C, strain GPR1, stronger effect = lower value 0.822 | locus YDR101C, strain arx1, stronger effect = lower value 0.899 | locus YDR318W, strain mcm21, stronger effect = lower value 0.872 | locus YDR502C, strain sam2, stronger effect = lower value 0.912 | locus YER167W, strain BCK2, stronger effect = lower value 0.872 | locus YGL086W, strain mad1, stronger effect = lower value 0.875 | locus YGR078C, strain PAC10, stronger effect = lower value 0.832 | locus YGR135W, strain pre9, stronger effect = lower value 0.887 | locus YHR079C, strain IRE1 (second series), stronger effect = lower value 0.883 | locus YHR129C, strain ARP1, stronger effect = lower value 0.903 | locus YIL066C, strain RNR3, stronger effect = lower value 0.784
inactive: locus YAL013W, strain DEP1, stronger effect = lower value 0.952 | locus YAL021C, strain ccr4, stronger effect = lower value 0.987 | locus YAL026C, strain drs2, stronger effect = lower value 1.01 | locus YAL030W, strain snc1, stronger effect = lower value 1 | locus YBL061C, strain skt5, stronger effect = lower value 1 | locus YBR009C, strain hhf1, stronger effect = lower value 1 | locus YBR023C, strain chs3, stronger effect = lower value 1 | locus YBR171W, strain sec66, stronger effect = lower value 0.986 | locus YBR229C, strain ROT2, stronger effect = lower value 0.974 | locus YBR231C, strain swc5, stronger effect = lower value 0.997 | locus YBR279W, strain paf1, stronger effect = lower value 0.981 | locus YCL011C, strain gbp2, stronger effect = lower value 0.992 | locus YCL016C, strain dcc1, stronger effect = lower value 0.987 | locus YCL029C, strain bik1, stronger effect = lower value 0.968 | locus YCL061C, strain MRC1, stronger effect = lower value 0.985 | locus YCL069W, strain vba3, stronger effect = lower value 0.991 | locus YCR088W, strain abp1, stronger effect = lower value 0.99 | locus YDL005C, strain med2, stronger effect = lower value 0.987 | locus YDL040C, strain nat1, stronger effect = lower value 0.998 | locus YDL074C, strain BRE1, stronger effect = lower value 0.82 | locus YDL101C, strain DUN1, stronger effect = lower value 0.949 | locus YDL134C, strain PPH21, stronger effect = lower value 0.951 | locus YDL185W, strain tfp1, stronger effect = lower value 0.989 | locus YDL192W, strain arf1, stronger effect = lower value 0.921 | locus YDR001C, strain nth1, stronger effect = lower value 0.987 | locus YDR069C, strain doa4, stronger effect = lower value 1.01 | locus YDR137W, strain rgp1, stronger effect = lower value 1.01 | locus YDR150W, strain NUM1, stronger effect = lower value 0.992 | locus YDR159W, strain sac3, stronger effect = lower value 0.99 | locus YDR162C, strain NBP2, stronger effect = lower value 0.948 | locus YDR195W, strain ref2 1.01 | locus YDR297W, strain sur2, stronger effect = lower value 0.996 | locus YDR334W, strain swr1, stronger effect = lower value 1 | locus YDR335W, strain msn5, stronger effect = lower value 0.998 | locus YDR388W, stronger effect = lower value 0.98 | locus YDR392W, strain spt3, stronger effect = lower value 0.918 | locus YEL003W, strain gim4, stronger effect = lower value 0.993 | locus YEL037C, strain rad23, stronger effect = lower value 1.01 | locus YEL061C, strain CIN8 (second series), stronger effect = lower value 0.994 | locus YEL061C, strain CIN8, stronger effect = lower value 0.962 | locus YER015W, strain faa2, stronger effect = lower value 0.99 | locus YER016W, strain bim1, stronger effect = lower value 0.997 | locus YER110C, stronger effect = lower value 0.969 | locus YER111C, strain swi4, stronger effect = lower value 0.991 | locus YER155C, strain BEM2 (second series), stronger effect = lower value 0.986 | locus YER155C, strain BEM2, stronger effect = lower value 0.97 | locus YFR010W, strain ubp6, stronger effect = lower value 1 | locus YGL078C, strain dbp3, stronger effect = lower value 0.967 | locus YGL167C, strain pmr1, stronger effect = lower value 0.998 | locus YGL173C, strain kem1, stronger effect = lower value 0.996 | locus YGL227W, strain vid30, stronger effect = lower value 0.981 | locus YGL240W, strain doc1, stronger effect = lower value 0.993 | locus YGL248W, strain PDE1, stronger effect = lower value 0.927 | locus YGL253W, strain hxk2, stronger effect = lower value 1 | locus YGR229C, strain SMI1, stronger effect = lower value 0.947 | locus YGR252W, strain gcn5, stronger effect = lower value 0.785 | locus YHR013C, strain ard1, stronger effect = lower value 0.966 | locus YHR027C, strain rpn1, stronger effect = lower value 0.995 | locus YHR030C, strain SLT2, stronger effect = lower value 0.974 | locus YHR094C, strain hxt1, stronger effect = lower value 0.985 | locus YHR142W, strain chs7, stronger effect = lower value 1.01 | locus YHR200W, strain rpn10, stronger effect = lower value 0.961 | locus YIL073C, strain SPO22, stronger effect = lower value 0.992 | locus YIL125W, strain kgd1, stronger effect = lower value 0.977 | locus YIR030C, strain dcg1, stronger effect = lower value 0.942 | locus YJL092W, strain hpr5, stronger effect = lower value 0.992 | locus YJL095W, strain BCK1 (second series), stronger effect = lower value 0.99 | locus YJL095W, strain BCK1, stronger effect = lower value 0.937 | locus YJL115W, strain asf1, stronger effect = lower value 0.993 | locus YJL129C, strain trk1, stronger effect = lower value 0.985 | locus YJL134W, strain LCB3, stronger effect = lower value 0.995 | locus YJL154C, strain vps35, stronger effect = lower value 0.987 | locus YJL164C, strain tpk1, stronger effect = lower value 0.997 | locus YJL166W, strain qcr8, stronger effect = lower value 0.99 | locus YJL168C, strain set2, stronger effect = lower value 0.974 | locus YJL187C, strain SWE1 (second series), stronger effect = lower value 0.913 | locus YJL187C, strain SWE1, stronger effect = lower value 0.996
